Measured values as given in PubChem BioAssay (NCI).
The panel holds about 83,000 compounds, 20% with a hit somewhere; the sample as a whole holds those more often.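 Single-concentration screen, 48 h exposure, 96-well plates. Endpoint: percent growth. Below 10 = active.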 A number with no mark means an inactive call. Active and inactive are the calls of the source.

Experiments:
Test in all cases: NCI-60 one-dose screen, 48 h (100 = growth as untreated, 0 = no growth, -100 = all killed)
Conditions in all cases: 10 µM unless noted
SK-MEL-2 melanoma = tested on: SK-MEL-2 melanoma
EKVX NSCLC = tested on: EKVX NSCLC
SN12C renal = tested on: SN12C renal
UO-31 renal = tested on: UO-31 renal
TK-10 renal = tested on: TK-10 renal
ACHN renal = tested on: ACHN renal
CAKI-1 renal = tested on: CAKI-1 renal
A498 renal = tested on: A498 renal
CCRF-CEM leukemia = tested on: CCRF-CEM leukemia
MOLT-4 leukemia = tested on: MOLT-4 leukemia
SR leukemia = tested on: SR leukemia
RPMI-8226 leukemia = tested on: RPMI-8226 leukemia
OVCAR-8 ovarian = tested on: OVCAR-8 ovarian
OVCAR-5 ovarian = tested on: OVCAR-5 ovarian
OVCAR-4 ovarian = tested on: OVCAR-4 ovarian
SK-OV-3 ovarian = tested on: SK-OV-3 ovarian
IGROV1 ovarian = tested on: IGROV1 ovarian
HS 578T breast = tested on: HS 578T breast
NCI/ADR-RES ovarian = tested on: NCI/ADR-RES ovarian
OVCAR-3 ovarian = tested on: OVCAR-3 ovarian

SMILES | growth (SK-MEL-2 melanoma) | growth (EKVX NSCLC) | growth (SN12C renal) | growth (UO-31 renal) | growth (TK-10 renal) | growth (ACHN renal) | growth (CAKI-1 renal) | growth (A498 renal) | growth (CCRF-CEM leukemia) | growth (MOLT-4 leukemia) | growth (SR leukemia) | growth (RPMI-8226 leukemia) | growth (OVCAR-8 ovarian) | growth (OVCAR-5 ovarian) | growth (OVCAR-4 ovarian) | growth (SK-OV-3 ovarian) | growth (IGROV1 ovarian) | growth (HS 578T breast) | growth (NCI/ADR-RES ovarian) | growth (OVCAR-3 ovarian)
O=C(CCCCCCN1CC(=O)N2[C@@H](c3cccs3)c3[nH]c4ccccc4c3C[C@H]2C1=O)NO | 77.8% | 92.2% | 93.8% | 82.7% | 85.5% | 96.7% | 88.5% | 87.3% | 24.2% | 19.3% | 35.6% | 55% | 61.7% | 70.4% | 95.6% | 101% | 94.3% | 81.1% | 90.4% | –
CC1=C(C)C(=O)C(Nc2ccc(C)c(C)c2)=C(Br)C1=O | 112% | 34.2% | 98.7% | 90.8% | 157% | 102% | 94% | 91.1% | -16.8% (active) | -14.7% (active) | 43.6% | 29.8% | 100% | 111% | 55.1% | 100% | 90.9% | 97.4% | 82.7% | 109%
Brc1ccc2[nH]cc(-c3nn4cc(-c5nccs5)nc4s3)c2c1 | 81.4% | 64.9% | 71.1% | -48.1% (active) | 98.3% | 3.16% (active) | -36.8% (active) | 47.5% | 17.1% | 16.5% | 45.2% | 4.55% (active) | 10.5% | 67.5% | -4% (active) | 61.5% | 32% | -0.729% (active) | 15.8% | –
CC(C)(C)OC(=O)Nc1ccc(-c2cccc(Oc3ccc4nnc(Cl)n4n3)c2)cc1 | 65.8% | 86.7% | 78.7% | 67.6% | 71.1% | 88% | 83.6% | 70.1% | 60.4% | 46.3% | 36% | 43.2% | 71.3% | 100% | 63.7% | 95.5% | 98.8% | 94.5% | 70.8% | –
N#C/C(=C\c1ccc(-c2ccc(Cl)c(Cl)c2)o1)C(=O)Nc1ncc(Cc2ccc(Cl)cc2)s1 | 87.9% | 32.2% | 12% | 24.9% | 68.5% | 59.1% | 57.4% | 40.9% | 31.9% | 58.6% | 16% | 67.4% | 19.9% | 45.7% | -15.1% (active) | 81.2% | 26.2% | -7.83% (active) | 32.7% | –
CN1CCN(CC#CCn2c3c(c4ccccc42)C[C@]2(C)[C@H]4CC=C5[C@@H]6CC(C)(C)CC[C@]6(C(=O)N6CCOCC6)CC[C@@]5(C)[C@]4(C)CC[C@H]2C3(C)C)CC1 | 119% | 75.2% | 81.1% | 56.5% | 135% | 93% | 64.5% | 92.4% | 35% | 33.9% | -4.82% (active) | 45.5% | 84.8% | 87.2% | 88.1% | 103% | 77.6% | 91.3% | 76.8% | –
C#Cc1nc(/C=C/C(=O)NO)cs1 | 81.5% | 85.2% | 91.6% | -94% (active) | 43% | -81.9% (active) | -94.9% (active) | 17.9% | -45.7% (active) | -45.3% (active) | -42.9% (active) | -6.82% (active) | 21% | 42.3% | -24.9% (active) | 95.6% | -71.5% (active) | 56% | -6.26% (active) | –
CN1CCN(Cc2ccc(NC(=O)c3cncc(C#Cc4cnc5ccc(OCC(F)F)nn45)c3)cc2C(F)(F)F)CC1 | -86.5% (active) | -69.1% (active) | -75.2% (active) | -95.8% (active) | -84.4% (active) | -98.3% (active) | -95.9% (active) | -91.7% (active) | 2.09% (active) | -21.7% (active) | -24.3% (active) | -21.7% (active) | -74.6% (active) | -47.1% (active) | -62.6% (active) | -24.2% (active) | -53.8% (active) | -34.1% (active) | -28.1% (active) | –
CN1CCN(Cc2ccc(NC(=O)c3cncc(C#Cc4cnc5ccc(N6CCOCC6)nn45)c3)cc2C(F)(F)F)CC1 | -88.3% (active) | -47.5% (active) | -22.1% (active) | -81.2% (active) | -64.3% (active) | -97.8% (active) | -50.3% (active) | -94.3% (active) | -2.39% (active) | 0.376% (active) | -28.4% (active) | -23.9% (active) | -37.6% (active) | -20.4% (active) | -19.7% (active) | -31.9% (active) | -32.8% (active) | -27.8% (active) | -15.8% (active) | –
COCCOc1ccc2ncc(C#Cc3cncc(C(=O)Nc4ccc(CN5CCN(C)CC5)c(C(F)(F)F)c4)c3)n2n1 | -82.7% (active) | 33.6% | 10.2% | 2.58% (active) | 14.3% | 4.87% (active) | 1.32% (active) | -50.4% (active) | 11.7% | 13.2% | 0.746% (active) | 23.4% | 24.4% | 21.8% | 43.2% | 24% | 9.76% (active) | -13.3% (active) | 3.81% (active) | –
O=C(/C=C/c1ccc(Cl)c(Cl)c1)Nc1ncc(Cc2ccc(Cl)c(Cl)c2)s1 | 79.2% | 69.8% | 83.7% | 63.5% | 95.8% | 42.6% | 53.9% | 99.8% | 71.3% | 54.8% | 38% | 81.2% | 44% | 59.6% | 34% | 77.1% | 60.6% | 76.4% | 52.8% | –
COc1cccc(N2CCN(C3=C(Cl)C(=O)c4ncccc4C3=O)CC2)c1 | 98.4% | 102% | 95.8% | 38% | 126% | -23.8% (active) | 57.8% | 104% | 10% (active) | 18.2% | 4.42% (active) | 55.8% | 82.8% | 124% | 80.5% | 93.8% | 80.8% | 84.4% | 81.9% | –
CN1CCN(Cc2ccc(NC(=O)c3cncc(C#Cc4cnc5ccc(OCCCS(C)(=O)=O)nn45)c3)cc2C(F)(F)F)CC1 | -82% (active) | -10.7% (active) | -15.8% (active) | -12.9% (active) | -6.6% (active) | -16.1% (active) | -14% (active) | -90.9% (active) | 6.43% (active) | 2.88% (active) | 3.03% (active) | -3.99% (active) | -20.5% (active) | 3.1% (active) | -29.7% (active) | -10.9% (active) | -13.9% (active) | -24.1% (active) | 75% | –
Oc1ccc(-c2nc3ccc(/C(=N\N=C\c4ccc(Cl)cc4)c4ccccc4)cc3[nH]2)cc1 | 90.6% | 98.9% | 83.5% | 63.5% | 105% | 86.8% | 76.1% | 65.7% | 21.6% | 57% | 62.1% | 33.9% | 82.9% | 97.1% | 58.1% | 106% | 89.9% | 98.3% | 93% | –
Nn1c(=O)n(-c2cccc(C(F)(F)F)c2)c(=O)c2cc(-c3ccc(F)cc3F)ccc21 | -21.5% (active) | 3.55% (active) | 1.86% (active) | 5.45% (active) | 7.05% (active) | 0.86% (active) | -12.5% (active) | -20.6% (active) | 13.3% | 4.48% (active) | 6.24% (active) | -19.1% (active) | 9.99% (active) | 47.2% | 28.8% | -8.64% (active) | 20.9% | 0.556% (active) | 2.58% (active) | –
COC(=O)[C@@H](Cc1c[nH]c2ccccc12)NC(=O)CCCCOc1cc(O)c2c(=O)cc(-c3ccccc3)oc2c1 | 90.5% | 86.8% | 95.2% | 68.8% | 132% | 91.8% | 71.9% | 70% | 83.1% | 65.1% | 72.3% | 71.8% | 87.5% | 104% | 80% | 97.7% | 87.5% | 80.9% | 80.9% | –
